# Measurements from ChEMBL document CHEMBL1961873, “Compounds: GSK PKIS; Assays: Nanosyn kinase panel” (2012).
# Key:
# [1] = target: T1, Inhibitor of nuclear factor kappa-B kinase subunit epsilon (Homo sapiens) (UniProt Q14164); settings: at 1 µM;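 also: reported values are averaged percent inhibition figures against human IKKε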
# T1 sequence (whole entry): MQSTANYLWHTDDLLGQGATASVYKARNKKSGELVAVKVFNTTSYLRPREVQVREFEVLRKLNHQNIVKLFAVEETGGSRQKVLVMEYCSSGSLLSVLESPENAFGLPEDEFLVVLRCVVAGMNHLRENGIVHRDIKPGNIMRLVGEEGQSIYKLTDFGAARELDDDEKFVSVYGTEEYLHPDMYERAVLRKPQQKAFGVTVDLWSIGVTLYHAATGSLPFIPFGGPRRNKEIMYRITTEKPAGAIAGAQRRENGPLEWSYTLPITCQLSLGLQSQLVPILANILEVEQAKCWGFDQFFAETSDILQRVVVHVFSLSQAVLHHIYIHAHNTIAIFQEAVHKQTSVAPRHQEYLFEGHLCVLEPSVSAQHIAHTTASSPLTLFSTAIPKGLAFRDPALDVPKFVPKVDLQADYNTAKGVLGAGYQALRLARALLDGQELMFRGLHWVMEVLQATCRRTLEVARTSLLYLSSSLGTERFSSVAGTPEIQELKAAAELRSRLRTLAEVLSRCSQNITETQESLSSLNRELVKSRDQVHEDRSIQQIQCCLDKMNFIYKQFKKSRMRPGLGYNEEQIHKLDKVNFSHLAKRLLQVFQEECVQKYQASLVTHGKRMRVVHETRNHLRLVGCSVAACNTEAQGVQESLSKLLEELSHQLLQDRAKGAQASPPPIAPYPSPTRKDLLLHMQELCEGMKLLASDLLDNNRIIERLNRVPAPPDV
# [2] = target: T2, Serine/threonine-protein kinase Nek1 (Homo sapiens) (UniProt Q96PY6); settings: at 0.1 µM
# T2 sequence (whole entry): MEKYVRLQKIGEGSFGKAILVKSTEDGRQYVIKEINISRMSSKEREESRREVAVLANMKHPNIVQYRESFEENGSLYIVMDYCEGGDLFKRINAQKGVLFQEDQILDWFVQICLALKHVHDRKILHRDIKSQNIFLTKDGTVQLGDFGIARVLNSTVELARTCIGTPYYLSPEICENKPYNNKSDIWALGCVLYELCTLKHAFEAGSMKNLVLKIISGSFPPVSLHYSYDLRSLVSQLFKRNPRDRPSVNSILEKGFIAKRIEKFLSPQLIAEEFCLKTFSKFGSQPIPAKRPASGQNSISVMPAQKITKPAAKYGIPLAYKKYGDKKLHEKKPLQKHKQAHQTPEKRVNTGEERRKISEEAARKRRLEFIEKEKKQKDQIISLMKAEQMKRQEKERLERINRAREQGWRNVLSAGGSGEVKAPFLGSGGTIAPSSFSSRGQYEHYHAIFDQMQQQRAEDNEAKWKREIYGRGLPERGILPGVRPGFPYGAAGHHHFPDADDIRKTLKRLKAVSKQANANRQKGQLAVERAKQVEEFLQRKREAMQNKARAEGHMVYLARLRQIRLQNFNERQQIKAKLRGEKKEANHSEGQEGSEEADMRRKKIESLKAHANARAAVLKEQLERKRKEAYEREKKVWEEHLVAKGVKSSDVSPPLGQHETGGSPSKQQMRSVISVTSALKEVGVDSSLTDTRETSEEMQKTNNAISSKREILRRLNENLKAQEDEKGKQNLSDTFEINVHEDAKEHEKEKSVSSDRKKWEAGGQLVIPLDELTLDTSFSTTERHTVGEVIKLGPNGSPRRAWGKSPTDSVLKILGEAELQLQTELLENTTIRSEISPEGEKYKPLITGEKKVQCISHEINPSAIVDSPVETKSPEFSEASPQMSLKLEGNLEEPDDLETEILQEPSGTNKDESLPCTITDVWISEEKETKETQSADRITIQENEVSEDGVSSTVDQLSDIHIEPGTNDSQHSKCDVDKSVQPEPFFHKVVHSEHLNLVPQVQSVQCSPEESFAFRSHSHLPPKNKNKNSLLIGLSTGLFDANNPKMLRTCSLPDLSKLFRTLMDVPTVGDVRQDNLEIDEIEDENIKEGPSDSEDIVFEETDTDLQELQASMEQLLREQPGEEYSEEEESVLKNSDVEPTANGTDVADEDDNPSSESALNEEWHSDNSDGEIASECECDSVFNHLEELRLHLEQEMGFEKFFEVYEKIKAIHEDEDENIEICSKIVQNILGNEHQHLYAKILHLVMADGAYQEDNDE
# [3] = target: T2, Serine/threonine-protein kinase Nek1 (Homo sapiens); settings: at 1 µM
# [4] = target: T3, Serine/threonine-protein kinase Nek2 (Homo sapiens) (UniProt P51955); settings: at 0.1 µM
# T3 sequence (whole entry): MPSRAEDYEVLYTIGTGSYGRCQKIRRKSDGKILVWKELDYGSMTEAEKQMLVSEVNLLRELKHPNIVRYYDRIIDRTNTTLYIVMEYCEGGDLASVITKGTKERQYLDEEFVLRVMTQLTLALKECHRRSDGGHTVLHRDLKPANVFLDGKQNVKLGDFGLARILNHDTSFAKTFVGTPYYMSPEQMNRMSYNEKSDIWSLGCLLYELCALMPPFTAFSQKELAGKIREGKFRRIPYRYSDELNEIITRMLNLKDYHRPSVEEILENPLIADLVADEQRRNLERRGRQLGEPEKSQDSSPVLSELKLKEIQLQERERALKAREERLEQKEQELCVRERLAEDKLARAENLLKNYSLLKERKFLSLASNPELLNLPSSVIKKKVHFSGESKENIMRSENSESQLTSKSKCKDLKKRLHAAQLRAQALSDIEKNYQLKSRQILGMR
# [5] = target: T3, Serine/threonine-protein kinase Nek2 (Homo sapiens); settings: at 1 µM
# [6] = target: Serine/threonine-protein kinase Nek6 (Homo sapiens) (UniProt Q9HC98); settings: at 0.1 µM
# Chain of Serine/threonine-protein kinase Nek6 (Homo sapiens) (Q9HC98 whole entry): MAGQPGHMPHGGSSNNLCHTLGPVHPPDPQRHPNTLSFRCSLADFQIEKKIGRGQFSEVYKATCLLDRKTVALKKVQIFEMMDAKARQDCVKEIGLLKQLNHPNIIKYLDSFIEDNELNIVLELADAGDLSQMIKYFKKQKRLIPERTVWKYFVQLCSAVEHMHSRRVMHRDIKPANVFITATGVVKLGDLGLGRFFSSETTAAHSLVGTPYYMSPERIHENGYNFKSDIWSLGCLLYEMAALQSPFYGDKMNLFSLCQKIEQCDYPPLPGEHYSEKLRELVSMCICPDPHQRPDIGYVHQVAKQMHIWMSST
# [7] = target: Serine/threonine-protein kinase Nek6 (Homo sapiens) (UniProt Q9HC98); settings: at 1 µM
# [8] = target: Serine/threonine-protein kinase Nek7 (Homo sapiens) (UniProt Q8TDX7); settings: at 0.1 µM
# Chain of Serine/threonine-protein kinase Nek7 (Homo sapiens) (Q8TDX7 whole entry, looked up): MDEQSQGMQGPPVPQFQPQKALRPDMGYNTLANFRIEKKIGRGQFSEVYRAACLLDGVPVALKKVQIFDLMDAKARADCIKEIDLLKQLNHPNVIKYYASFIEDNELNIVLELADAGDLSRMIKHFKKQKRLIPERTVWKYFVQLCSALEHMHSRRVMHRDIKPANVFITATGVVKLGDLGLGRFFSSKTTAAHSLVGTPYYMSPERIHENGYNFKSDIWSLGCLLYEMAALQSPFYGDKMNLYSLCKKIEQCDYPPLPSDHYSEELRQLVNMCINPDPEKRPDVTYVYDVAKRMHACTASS
# [9] = target: Serine/threonine-protein kinase Nek7 (Homo sapiens) (UniProt Q8TDX7); settings: at 1 µM
# [10] = target: T4, Serine/threonine-protein kinase Nek9 (Homo sapiens) (UniProt Q8TD19); settings: at 0.1 µM
# T4 sequence (whole entry): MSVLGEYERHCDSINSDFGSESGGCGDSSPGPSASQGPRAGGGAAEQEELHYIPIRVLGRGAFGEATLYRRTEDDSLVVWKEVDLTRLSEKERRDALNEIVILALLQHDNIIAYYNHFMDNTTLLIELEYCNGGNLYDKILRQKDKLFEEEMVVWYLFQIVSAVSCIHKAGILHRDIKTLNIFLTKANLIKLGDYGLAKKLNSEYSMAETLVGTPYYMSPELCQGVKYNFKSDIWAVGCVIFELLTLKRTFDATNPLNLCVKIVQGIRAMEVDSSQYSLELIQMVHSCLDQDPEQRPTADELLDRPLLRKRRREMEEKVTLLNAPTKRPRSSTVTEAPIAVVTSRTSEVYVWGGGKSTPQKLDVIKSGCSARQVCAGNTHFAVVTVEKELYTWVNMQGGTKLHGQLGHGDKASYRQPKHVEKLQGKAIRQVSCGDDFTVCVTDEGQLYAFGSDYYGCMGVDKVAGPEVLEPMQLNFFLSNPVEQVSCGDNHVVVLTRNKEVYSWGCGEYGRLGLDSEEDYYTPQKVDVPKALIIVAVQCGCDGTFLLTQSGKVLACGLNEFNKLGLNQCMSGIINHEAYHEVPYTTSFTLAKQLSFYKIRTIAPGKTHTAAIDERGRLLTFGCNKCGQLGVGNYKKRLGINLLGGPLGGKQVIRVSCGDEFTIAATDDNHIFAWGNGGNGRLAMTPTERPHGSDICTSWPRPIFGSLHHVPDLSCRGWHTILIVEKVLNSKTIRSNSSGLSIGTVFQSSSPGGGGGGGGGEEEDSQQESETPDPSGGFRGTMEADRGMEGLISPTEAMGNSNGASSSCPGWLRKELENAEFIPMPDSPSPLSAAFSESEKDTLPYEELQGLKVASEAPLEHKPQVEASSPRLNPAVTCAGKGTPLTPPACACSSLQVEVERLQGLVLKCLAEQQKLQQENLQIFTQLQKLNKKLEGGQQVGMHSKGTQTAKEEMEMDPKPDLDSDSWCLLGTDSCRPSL
# [11] = target: T4, Serine/threonine-protein kinase Nek9 (Homo sapiens); settings: at 1 µM
# [12] = target: Serine/threonine-protein kinase PLK1 (Homo sapiens) (UniProt P53350); settings: at 0.1 µM
# Chain of Serine/threonine-protein kinase PLK1 (Homo sapiens) (P53350 whole entry): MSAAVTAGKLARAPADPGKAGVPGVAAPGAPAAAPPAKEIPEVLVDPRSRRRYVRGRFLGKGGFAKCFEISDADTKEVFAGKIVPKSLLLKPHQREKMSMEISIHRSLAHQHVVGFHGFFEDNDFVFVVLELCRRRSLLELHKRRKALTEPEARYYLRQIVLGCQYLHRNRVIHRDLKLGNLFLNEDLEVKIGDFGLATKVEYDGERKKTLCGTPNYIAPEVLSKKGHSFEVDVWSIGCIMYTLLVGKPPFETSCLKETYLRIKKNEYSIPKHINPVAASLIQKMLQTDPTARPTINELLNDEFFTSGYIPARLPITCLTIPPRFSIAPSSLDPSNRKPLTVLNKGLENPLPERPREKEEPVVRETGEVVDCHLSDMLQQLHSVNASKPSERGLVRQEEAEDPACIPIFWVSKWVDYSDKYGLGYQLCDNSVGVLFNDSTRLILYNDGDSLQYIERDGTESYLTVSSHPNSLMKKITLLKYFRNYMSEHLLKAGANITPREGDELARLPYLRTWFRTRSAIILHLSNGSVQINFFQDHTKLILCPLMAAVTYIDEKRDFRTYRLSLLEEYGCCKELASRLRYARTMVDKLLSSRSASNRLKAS
# [13] = target: Serine/threonine-protein kinase PLK1 (Homo sapiens) (UniProt P53350); settings: at 1 µM
# [14] = target: T5, Dual specificity protein kinase TTK (Homo sapiens) (UniProt P33981); settings: at 0.1 µM
# T5 sequence (whole entry): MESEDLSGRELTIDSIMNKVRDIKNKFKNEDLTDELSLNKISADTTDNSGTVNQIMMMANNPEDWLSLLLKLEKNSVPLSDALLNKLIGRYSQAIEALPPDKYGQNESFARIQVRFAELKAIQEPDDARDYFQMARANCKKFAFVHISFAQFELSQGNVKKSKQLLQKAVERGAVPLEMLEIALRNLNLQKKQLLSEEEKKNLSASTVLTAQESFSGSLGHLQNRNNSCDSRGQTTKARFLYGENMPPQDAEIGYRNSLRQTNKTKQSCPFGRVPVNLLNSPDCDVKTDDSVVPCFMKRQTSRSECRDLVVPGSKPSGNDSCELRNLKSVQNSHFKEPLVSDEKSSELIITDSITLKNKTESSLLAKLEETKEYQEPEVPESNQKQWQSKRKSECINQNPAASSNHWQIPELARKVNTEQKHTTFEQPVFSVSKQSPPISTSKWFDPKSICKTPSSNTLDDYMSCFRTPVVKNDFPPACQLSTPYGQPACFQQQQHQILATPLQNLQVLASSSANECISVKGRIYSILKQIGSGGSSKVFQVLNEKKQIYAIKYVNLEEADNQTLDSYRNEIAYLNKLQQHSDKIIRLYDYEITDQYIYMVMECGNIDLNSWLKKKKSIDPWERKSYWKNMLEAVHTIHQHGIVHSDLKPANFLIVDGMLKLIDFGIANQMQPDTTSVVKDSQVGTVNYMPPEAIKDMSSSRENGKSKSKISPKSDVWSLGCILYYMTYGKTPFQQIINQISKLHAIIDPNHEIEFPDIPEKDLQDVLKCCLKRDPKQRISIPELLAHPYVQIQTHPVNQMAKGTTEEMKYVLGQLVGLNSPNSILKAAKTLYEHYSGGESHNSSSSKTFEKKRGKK
# [15] = tested on: T6, Receptor-type tyrosine-protein kinase FLT3 (Homo sapiens), P36888 [D835Y]; settings: at 1 µM
# T6 sequence (whole entry): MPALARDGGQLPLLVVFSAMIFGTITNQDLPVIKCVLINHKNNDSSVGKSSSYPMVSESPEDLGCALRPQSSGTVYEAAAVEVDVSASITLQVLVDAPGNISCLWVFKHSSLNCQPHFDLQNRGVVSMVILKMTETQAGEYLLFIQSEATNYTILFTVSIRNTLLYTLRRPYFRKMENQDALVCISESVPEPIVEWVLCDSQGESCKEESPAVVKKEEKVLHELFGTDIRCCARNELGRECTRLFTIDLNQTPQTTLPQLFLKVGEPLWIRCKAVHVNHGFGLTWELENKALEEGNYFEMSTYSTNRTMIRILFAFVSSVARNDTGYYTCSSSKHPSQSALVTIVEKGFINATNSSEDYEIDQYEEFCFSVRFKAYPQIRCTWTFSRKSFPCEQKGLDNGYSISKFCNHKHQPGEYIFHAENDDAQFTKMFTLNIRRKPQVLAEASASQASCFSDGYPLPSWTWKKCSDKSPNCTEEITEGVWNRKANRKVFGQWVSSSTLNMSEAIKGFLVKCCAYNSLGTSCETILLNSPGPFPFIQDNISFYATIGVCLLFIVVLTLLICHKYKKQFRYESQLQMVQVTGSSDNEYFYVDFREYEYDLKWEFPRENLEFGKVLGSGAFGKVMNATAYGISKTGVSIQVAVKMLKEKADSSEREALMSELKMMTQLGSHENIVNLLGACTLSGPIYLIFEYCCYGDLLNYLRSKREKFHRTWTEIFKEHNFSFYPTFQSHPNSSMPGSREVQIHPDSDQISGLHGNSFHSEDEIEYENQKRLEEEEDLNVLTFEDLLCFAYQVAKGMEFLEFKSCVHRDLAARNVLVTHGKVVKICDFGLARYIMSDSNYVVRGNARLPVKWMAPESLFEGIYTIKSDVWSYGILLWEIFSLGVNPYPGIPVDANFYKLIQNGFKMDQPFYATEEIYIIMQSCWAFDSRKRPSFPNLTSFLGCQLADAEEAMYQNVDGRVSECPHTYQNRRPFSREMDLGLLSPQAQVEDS
# [16] = target: Vascular endothelial growth factor receptor 3 (Homo sapiens) (UniProt P35916); settings: at 0.1 µM
# Chain of Vascular endothelial growth factor receptor 3 (Homo sapiens) (P35916 whole entry): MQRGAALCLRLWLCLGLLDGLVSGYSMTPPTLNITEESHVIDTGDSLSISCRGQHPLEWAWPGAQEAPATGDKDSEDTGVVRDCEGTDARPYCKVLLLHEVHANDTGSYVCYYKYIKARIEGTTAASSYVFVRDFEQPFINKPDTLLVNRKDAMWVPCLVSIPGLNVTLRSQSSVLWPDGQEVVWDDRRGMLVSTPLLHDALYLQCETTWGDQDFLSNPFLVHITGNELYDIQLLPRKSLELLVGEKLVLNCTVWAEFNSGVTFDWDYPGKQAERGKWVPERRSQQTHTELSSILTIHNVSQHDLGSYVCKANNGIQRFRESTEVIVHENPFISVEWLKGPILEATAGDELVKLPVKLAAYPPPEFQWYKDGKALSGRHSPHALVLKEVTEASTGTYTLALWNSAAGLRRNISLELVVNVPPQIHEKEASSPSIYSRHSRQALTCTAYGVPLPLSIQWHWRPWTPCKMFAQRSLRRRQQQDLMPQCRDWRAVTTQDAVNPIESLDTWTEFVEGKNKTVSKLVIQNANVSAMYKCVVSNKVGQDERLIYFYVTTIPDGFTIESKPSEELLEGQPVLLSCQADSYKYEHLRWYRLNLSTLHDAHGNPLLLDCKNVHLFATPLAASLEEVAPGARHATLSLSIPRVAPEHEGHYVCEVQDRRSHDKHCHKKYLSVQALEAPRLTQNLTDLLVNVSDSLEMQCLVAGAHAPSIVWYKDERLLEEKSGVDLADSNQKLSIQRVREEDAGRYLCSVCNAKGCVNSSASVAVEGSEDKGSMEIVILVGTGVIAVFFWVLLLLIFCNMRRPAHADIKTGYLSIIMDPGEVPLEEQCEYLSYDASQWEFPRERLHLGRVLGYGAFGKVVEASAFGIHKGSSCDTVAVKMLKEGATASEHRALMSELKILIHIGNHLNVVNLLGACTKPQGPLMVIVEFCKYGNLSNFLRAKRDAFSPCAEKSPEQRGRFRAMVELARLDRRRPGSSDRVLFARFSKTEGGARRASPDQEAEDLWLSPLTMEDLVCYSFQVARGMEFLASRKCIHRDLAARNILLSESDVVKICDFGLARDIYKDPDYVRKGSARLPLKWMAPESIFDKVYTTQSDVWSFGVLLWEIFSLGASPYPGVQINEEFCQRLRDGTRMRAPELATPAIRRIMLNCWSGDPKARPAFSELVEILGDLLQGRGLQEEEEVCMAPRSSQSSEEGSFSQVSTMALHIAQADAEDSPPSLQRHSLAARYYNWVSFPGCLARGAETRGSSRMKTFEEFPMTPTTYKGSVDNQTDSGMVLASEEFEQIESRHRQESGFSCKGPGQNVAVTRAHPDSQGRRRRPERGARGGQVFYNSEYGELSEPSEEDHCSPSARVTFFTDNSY
# [17] = target: Vascular endothelial growth factor receptor 3 (Homo sapiens) (UniProt P35916); settings: at 1 µM
# [18] = target: Macrophage colony-stimulating factor 1 receptor (Homo sapiens) (UniProt P07333); settings: at 0.1 µM
# Chain of Macrophage colony-stimulating factor 1 receptor (Homo sapiens) (P07333 whole entry): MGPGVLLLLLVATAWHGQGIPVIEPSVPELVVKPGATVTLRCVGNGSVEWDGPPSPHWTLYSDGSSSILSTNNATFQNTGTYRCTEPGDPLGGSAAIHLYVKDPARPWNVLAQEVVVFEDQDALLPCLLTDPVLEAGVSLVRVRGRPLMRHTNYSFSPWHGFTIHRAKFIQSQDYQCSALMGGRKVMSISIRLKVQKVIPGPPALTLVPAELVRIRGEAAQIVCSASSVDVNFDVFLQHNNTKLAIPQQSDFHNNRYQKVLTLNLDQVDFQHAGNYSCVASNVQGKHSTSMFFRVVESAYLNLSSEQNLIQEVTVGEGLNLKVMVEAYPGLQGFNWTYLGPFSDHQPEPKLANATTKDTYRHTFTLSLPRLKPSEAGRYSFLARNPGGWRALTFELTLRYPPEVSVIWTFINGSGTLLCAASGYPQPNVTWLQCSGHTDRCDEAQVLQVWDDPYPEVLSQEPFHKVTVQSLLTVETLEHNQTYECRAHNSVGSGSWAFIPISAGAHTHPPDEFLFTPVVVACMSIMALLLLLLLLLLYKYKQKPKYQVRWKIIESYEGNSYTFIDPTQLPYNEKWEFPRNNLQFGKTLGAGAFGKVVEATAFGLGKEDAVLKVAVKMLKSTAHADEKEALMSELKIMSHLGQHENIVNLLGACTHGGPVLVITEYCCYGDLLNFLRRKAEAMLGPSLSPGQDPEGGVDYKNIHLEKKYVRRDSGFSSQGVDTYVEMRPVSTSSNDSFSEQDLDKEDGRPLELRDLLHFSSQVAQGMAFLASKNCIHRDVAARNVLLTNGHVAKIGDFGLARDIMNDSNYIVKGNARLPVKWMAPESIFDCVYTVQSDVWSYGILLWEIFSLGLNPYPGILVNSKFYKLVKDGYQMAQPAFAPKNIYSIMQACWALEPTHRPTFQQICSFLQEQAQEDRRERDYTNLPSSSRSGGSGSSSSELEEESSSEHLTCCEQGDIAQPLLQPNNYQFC
# [19] = target: Macrophage colony-stimulating factor 1 receptor (Homo sapiens) (UniProt P07333); settings: at 1 µM
# [20] = target: Tyrosine-protein kinase Fyn (Homo sapiens) (UniProt P06241); settings: at 0.1 µM
# Chain of Tyrosine-protein kinase Fyn (Homo sapiens) (P06241 2-537 limits assumed): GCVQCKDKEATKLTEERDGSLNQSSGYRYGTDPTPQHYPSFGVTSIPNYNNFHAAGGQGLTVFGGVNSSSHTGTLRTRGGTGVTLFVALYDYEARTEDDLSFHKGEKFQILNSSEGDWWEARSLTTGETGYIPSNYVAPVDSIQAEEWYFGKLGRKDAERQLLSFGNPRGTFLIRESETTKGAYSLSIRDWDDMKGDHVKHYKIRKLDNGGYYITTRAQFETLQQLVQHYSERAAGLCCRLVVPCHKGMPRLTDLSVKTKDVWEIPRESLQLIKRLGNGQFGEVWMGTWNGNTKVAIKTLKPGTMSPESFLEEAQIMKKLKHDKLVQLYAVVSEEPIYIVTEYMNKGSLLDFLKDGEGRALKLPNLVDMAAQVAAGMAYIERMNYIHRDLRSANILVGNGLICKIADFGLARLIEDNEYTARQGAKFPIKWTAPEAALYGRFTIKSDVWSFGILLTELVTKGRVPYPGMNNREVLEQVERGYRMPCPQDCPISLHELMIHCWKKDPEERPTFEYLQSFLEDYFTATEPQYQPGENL
smiles,measurement,setting,value
COc1cc(N2CCN(C(C)C)CC2)ccc1Nc1nc(Nc2cccc(F)c2C(=O)O)c2cc[nH]c2n1,inhibition,[1],7.25%
same,inhibition,[2],2.08%
same,inhibition,[3],5.01%
same,inhibition,[4],5.22%
same,inhibition,[5],3.86%
same,inhibition,[6],2.61%
same,inhibition,[7],5.14%
same,inhibition,[8],3.58%
same,inhibition,[9],3.43%
same,inhibition,[10],9.89%
same,inhibition,[11],4.56%
same,inhibition,[12],6.28%
same,inhibition,[13],29.6%
same,inhibition,[14],62.3%
same,inhibition,[15],12.6%
same,inhibition,[16],2.54%
same,inhibition,[17],-0.47%
same,inhibition,[18],2.82%
same,inhibition,[19],2.24%
same,inhibition,[20],-0.12%
